According to the supplement of paper PMC8371130:
Where a name gives a salt, the structure may show the parent alone.

Tested on: HL-1
Assay: relative cell viability (CellTiter-Glo) vs DMSO control (% of DMSO control); higher = more viable cells
How it was run: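 Cell viability was determined from CellTiter-Glo luminescence, expressed relative to vehicle-treated control cells. The cells were HL-1 mouse atrial cardiomyocytes, plated at 1000 cells per well in 384-well plates with compounds at 40, 200, 1000 or 5000 nM in 0.01% DMSO. One day after plating, they underwent 48 h of hypoxia (1% O2) in a hypoxic workstation followed by 24 h of reoxygenation in a normal incubator, or were kept in normoxia for an equal time.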

[1] = oxygen condition: hypoxia 48 h (1% O2) + reoxygenation 24 h, 40 nM
[2] = oxygen condition: hypoxia 48 h (1% O2) + reoxygenation 24 h, 200 nM
[3] = oxygen condition: hypoxia 48 h (1% O2) + reoxygenation 24 h, 1000 nM
[4] = oxygen condition: hypoxia 48 h (1% O2) + reoxygenation 24 h, 5000 nM
[5] = oxygen condition: normoxia 72 h, 40 nM
[6] = oxygen condition: normoxia 72 h, 200 nM
[7] = oxygen condition: normoxia 72 h, 1000 nM
[8] = oxygen condition: normoxia 72 h, 5000 nM

SMILES | relative cell viability [1] | relative cell viability [2] | relative cell viability [3] | relative cell viability [4] | relative cell viability [5] | relative cell viability [6] | relative cell viability [7] | relative cell viability [8]
COc1ccc(CC(C)NCC(O)c2ccc(O)c(NC=O)c2)cc1 (configuration not stated) [Formoterol hemifumarate] | 100 | 98.7 | 102 | 111 | 104 | 106 | 98.9 | 106
Clc1ccc2c(c1)C(N1CCNCC1)=Nc1ccccc1O2 [Amoxapine] | 102 | 100 | 104 | 109 | 98.5 | 105 | 111 | 113
CCCS(=O)(=O)Nc1ccc(F)c(C(=O)c2c[nH]c3ncc(-c4ccc(Cl)cc4)cc23)c1F [Vemurafenib] | 102 | 111 | 107 | 111 | 104 | 96.2 | 106 | 118
CCC(NC(C)C)C(O)c1ccc(O)c(O)c1 (configuration not stated) [Isoetharine Mesylate] | 98.5 | 96.3 | 95.5 | 106 | 95.4 | 107 | 78.7 | 111
CN(C)CCc1c[nH]c2ccc(C[C@H]3COC(=O)N3)cc12 [Zolmitriptan] | 105 | 104 | 104 | 110 | 108 | 104 | 102 | 102
CCCCOc1cc(C(=O)OCCN(CC)CC)ccc1N [Oxybuprocaine HCl] | 106 | 106 | 108 | 108 | 103 | 102 | 113 | 112
Cc1ccc(C(=O)C(C)CN2CCCCC2)cc1 (configuration not stated) [Tolperisone HCl] | 107 | 107 | 109 | 108 | 107 | 114 | 81.5 | 111
Clc1ccc(COC(Cn2ccnc2)c2ccc(Cl)cc2Cl)cc1 (configuration not stated) [Econazole nitrate] | 102 | 104 | 106 | 108 | 110 | 105 | 102 | 105
CS(=O)(=O)c1ccc(C2=C(c3ccccc3)C(=O)OC2)cc1 [Rofecoxib] | 104 | 97.5 | 103 | 107 | 105 | 94.4 | 107 | 109
Cc1cc(C)nc(NS(=O)(=O)c2ccc(N)cc2)n1 [Sulfamethazine] | 102 | 104 | 104 | 112 | 94.6 | 104 | 105 | 119
Fc1ccc(C(c2ccc(F)cc2)N2CCN(C/C=C/c3ccccc3)CC2)cc1 [Flunarizine 2HCl] | 93.6 | 100 | 98.7 | 117 | 107 | 99.7 | 109 | 114
CN1CCN(C2=Nc3cc(Cl)ccc3Nc3ccccc32)CC1 [Clozapine] | 105 | 104 | 105 | 99.9 | 96 | 108 | 113 | 102
Cc1cc(C#N)cc(C)c1Oc1nc(Nc2ccc(C#N)cc2)nc(N)c1Br [Etravirine] | 106 | 103 | 109 | 111 | 108 | 111 | 115 | 110
CC(CCc1ccc(O)cc1)NCC(O)c1ccc(O)cc1 (configuration not stated) [Ractopamine HCl] | 103 | 100 | 108 | 60.4 | 98.9 | 104 | 106 | 106
Cc1ncc(C[n+]2csc(CCO)c2C)c(N)n1 [Thiamine HCl] | 101 | 107 | 102 | 112 | 99.4 | 104 | 106 | 117
CC(C)C[C@H](NC(=O)[C@@H](O)[C@H](N)Cc1ccccc1)C(=O)O [Ubenimex] | 99.1 | 95.6 | 98.2 | 103 | 101 | 98.8 | 99.7 | 108
COc1ccccc1OCC(O)CN1CCN(CC(=O)Nc2c(C)cccc2C)CC1 (configuration not stated) [Ranolazine dihydrochloride] | 88.7 | 89.7 | 86.8 | 108 | 98.5 | 97.1 | 98.8 | 110

SMILES | relative cell viability [1] | relative cell viability [2] | relative cell viability [3] | relative cell viability [4] | relative cell viability [5] | relative cell viability [6] | relative cell viability [7] | relative cell viability [8]
Nc1nc2n[nH]nc2c(=O)[nH]1 [Azaguanine-8] | 92 | 105 | 102 | 111 | 103 | 102 | 98.7 | 104
COc1ccc(Cl)cc1C(=O)NCCc1ccc(S(=O)(=O)NC(=O)NC2CCCCC2)cc1 [Glyburide] | 103 | 106 | 103 | 104 | 103 | 103 | 108 | 109
COc1nc(N)nc2c1ncn2[C@@H]1O[C@H](CO)[C@@H](O)[C@@H]1O [Nelarabine] | 113 | 114 | 112 | 112 | 111 | 112 | 108 | 111
CN1CCC[C@H]1c1cccnc1 [Nicotine Ditartrate] | 97.5 | 99.9 | 106 | 113 | 104 | 104 | 103 | 109
CS(=O)(=O)Nc1ccc([N+](=O)[O-])cc1Oc1ccccc1 [Nimesulide] | 105 | 105 | 109 | 103 | 108 | 105 | 102 | 104
O=c1[nH]c(=O)n(C2CCCO2)cc1F (configuration not stated) [Ftorafur] | 101 | 103 | 104 | 96.9 | 100 | 101 | 114 | 89.2
Clc1ccc2c(c1)CCc1cccnc1C2=C1CCNCC1 [Desloratadine] | 92.5 | 109 | 102 | 97 | 105 | 97.5 | 104 | 103
CCCCC(=O)N(Cc1ccc(-c2ccccc2-c2nnn[nH]2)cc1)[C@H](C(=O)O)C(C)C [Valsartan] | 104 | 97.5 | 80.6 | 51.6 | 98.1 | 95.6 | 93.8 | 45.1
CNC(=C[N+](=O)[O-])NCCSCc1ccc(CN(C)C)o1 [Ranitidine] | 82.2 | 102 | 97.9 | 106 | 90.9 | 105 | 106 | 112
NCCCCCC(=O)O [Aminocaproic acid] | 102 | 102 | 106 | 107 | 106 | 103 | 110 | 112
C#C[C@]1(O)CC[C@H]2[C@@H]3CCc4cc(OC)ccc4[C@H]3CC[C@@]21C [Mestranol] | 101 | 106 | 101 | 101 | 99.9 | 97.3 | 103 | 85.7
COc1cc2c(cc1O)CC[C@@H]1[C@@H]2CC[C@]2(C)[C@@H](O)CC[C@@H]12 [2-Methoxyestradiol] | 106 | 104 | 102 | 112 | 102 | 105 | 102 | 109
C[N+](C)(C)CCCCCC[N+](C)(C)C [Hexamethonium bromide] | 101 | 99.3 | 105 | 113 | 94.2 | 96.6 | 100 | 103
N#C[C@@H]1CCCN1C(=O)CNC12CC3CC(CC(O)(C3)C1)C2 [Vildagliptin] | 63.4 | 104 | 114 | 117 | 103 | 95.7 | 99 | 119
CCCCCCCCOc1ccccc1C(=O)Nc1ccc(C(=O)OCC[N+](C)(CC)CC)cc1 [Otilonium Bromide] | 101 | 107 | 108 | 114 | 107 | 105 | 110 | 114
C[C@]12CCC(=O)C=C1[C@@H]1C[C@@H]1[C@H]1[C@@H]3[C@@H]4C[C@@H]4[C@@]4(CCC(=O)O4)[C@@]3(C)CC[C@@H]12 [Drospirenone] | 104 | 104 | 109 | 105 | 103 | 112 | 100 | 104
Clc1ccccc1CN1CCc2sccc2C1 [Ticlopidine HCl] | 96.8 | 94.8 | 97 | 103 | 94.9 | 97.1 | 95.5 | 108
